Hit rate of the full screen: of about 360,000 compounds, about 2,300 (0.64%) were called active. The list comes from a sample in which actives are over-represented; it also holds similar structures and randomly drawn compounds. Values without a mark were called inactive. Rule as the data show it: active = inhibition mostly above about 40% (no sharp cut-off); inactive = mostly below about 27%.

The values below come from PubChem BioAssay AID602440 (Sanford-Burnham Center for Chemical Genomics, 2012).

In this test the target is Sentrin-specific protease 8 (Homo sapiens) (UniProt Q96LD8). The experiment in a line: human SENP8 protease inhibitors, primary screen, biochemical, fluorescence, Nedd8 protein substrate, uHTS (AID 602440). As to conditions: recombinant SENP8, Nedd8 substrate fluorescence; at 20 µM; stronger effect = higher value.
Chain of Sentrin-specific protease 8 (Homo sapiens) (Q96LD8 whole entry, looked up): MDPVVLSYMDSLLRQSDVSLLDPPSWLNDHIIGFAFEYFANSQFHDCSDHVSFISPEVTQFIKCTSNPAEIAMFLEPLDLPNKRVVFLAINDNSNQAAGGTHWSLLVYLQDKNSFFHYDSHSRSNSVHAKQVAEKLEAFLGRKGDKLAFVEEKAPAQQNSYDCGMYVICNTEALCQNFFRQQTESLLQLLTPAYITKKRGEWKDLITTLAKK
Broadly, the inhibition is the drop in the measured response relative to a control, in per cent. With `Cc1ccccc1CN1CCN(C(=O)c2cccc(F)c2)CC1`, the inhibition was 17.2%.
For the compound `O=C(CCC1CCCC1)N=C1SC2CS(=O)(=O)CC2N1Cc1ccccc1` (stereo not drawn), the inhibition was 8.9%.
For `O=[N+]([O-])c1ncc(Br)cc1Nc1ccccc1`, the inhibition was 22.6%.
The same measure for `O=C(/C=C/c1cccs1)NCc1cccnc1`: -2.1%; for `COc1ccc(C(=O)c2c3ccc([N+](=O)[O-])cc3[n+]([O-])n2CCCN)cc1`: 48.4% (active).
For `CNC(=O)C[C@H]1C(=O)N(Cc2ccccc2)C[C@@H]1CSC`, the inhibition was -6.3%.
The same measure for `O=C(COC(=O)c1ccc2ncsc2c1)Nc1ccc(Cl)cc1`: -18.6%.
With `O=[N+]([O-])c1ccc(N2CCN(S(=O)(=O)c3ccccc3)CC2)cc1N1CCc2ccccc2C1`, the inhibition is -132%.
`CN1C2CCC1CC(NC(=O)c1ccc([N+](=O)[O-])cc1)C2` (stereo not drawn): the inhibition was 17.8%.
Next, `O=C1CCCC(O)=C1N=Nc1ccc(S(=O)(=O)N2CCOCC2)cc1`: 43.2% (active).
On to `CCc1cccc(C)c1NC(=O)COC(=O)CC1CCCC1`, for which the inhibition was 40.9% (active).
Consider `COC(=O)c1ccc(S(=O)(=O)N(CCO)Cc2ccccc2)n1C`, for which the inhibition was 21.1%.
In the case of `O=C(CCNS(=O)(=O)c1ccccc1)NCCSc1ccc(Br)cc1`, the inhibition is 9%.
As to `Cc1cc(NC(=O)CCC(=O)N(Cc2ccccc2)C(C(=O)NC2CCCC2)c2ccc(C)o2)no1` (stereo not drawn), the inhibition was 1.5%.
As for `Cc1cc([N+](=O)[O-])ccc1NCc1cccc([N+](=O)[O-])c1`, the inhibition is 29.2%.
The same measure for `CC1(C(=O)Nc2cccc3c2CCCC3)CCN1C(=O)CCc1ccc(Cl)cc1Cl` (stereo not drawn): 10.4%; for `Cc1ccc(S(=O)(=O)N2[C@@H](c3cccc4ccccc34)C(C(=O)O)=C[C@H]2C(C)(C)C)cc1`: 1.1%.
For the compound `COc1ccc(Br)c(Cn2c(C)c(C(=O)NCc3cccs3)sc2=O)c1`, the inhibition is 3.5%.
On to `CC(C)c1ccc(S(=O)(=O)N2CCN(C(=O)c3ccc(N4CCCC4)c([N+](=O)[O-])c3)CC2)cc1`, for which the inhibition is 11.9%.
As to `O=c1ccn([C@@H]2O[C@H](CNS(=O)(=O)c3cc4ccccc4s3)[C@@H](O)[C@H]2O)c(=O)[nH]1`, the inhibition was 7.7%.
Consider `CC(=O)c1ccc(OCC(=O)N(C)C2CCS(=O)(=O)C2)cc1` (stereo not drawn), for which the inhibition was 18.3%.
The same measure for `O=C(NC(=S)N1CCCCC1c1cccnc1)c1ccccc1` (stereo not drawn): 46.4% (active).
As for `CCOCCCn1c(NN)nc2ccccc2c1=O`, the inhibition was 34% (active).
For the compound `CC(C)(C)NC(=O)NC(=O)COC(=O)C1(C)CC1(Cl)Cl` (stereo not drawn), the inhibition is 12.9%.
As for `CC(=O)c1cnc(SCCN2C(=O)c3ccccc3C2=O)nc1C`, the inhibition is 9.5%.
Consider `C/C=C/C=C/C(=O)O`, for which the inhibition is 11.5%.
On to `CN(C)CCCn1c(SCCN2C(=O)c3ccccc3C2=O)nc2ccccc2c1=O`, for which the inhibition was 2.7%.
As to `COc1cccc(N2CC(C(=O)NCc3n[nH]c(=O)c4ccccc34)CC2=O)c1` (stereo not drawn), the inhibition was -0.8%.
For the compound `O=C(Nc1ccccc1C(=O)N1CCOCC1)C1CCC(=O)N1C1CCCC1` (stereo not drawn), the inhibition was 7.7%.
The same measure for `COc1cccc(N(Cc2nnc3n2CCCCC3)C(=O)Nc2ccccc2F)c1`: 9.7%; for `Nc1ccc2nc3c(=O)[nH]c(=S)[nH]c3nc2c1`: 46.9% (active); for `Cc1ccc(NC(=S)N(CCCN2CCCC2)Cc2cccn2Cc2ccc(Cl)cc2)cc1`: 14.9%.
Next, `CCOCCCn1c(SCC(=O)Nc2cc(OC)ccc2OC)nc2ccccc2c1=O`: -19.4%; `CC(=O)NS(=O)(=O)c1ccccc1`: 0.5%; `NC(=O)c1ccc(N2CCOCC2)nc1`: 10.6%.
On to `O=C1c2ccccc2-c2ccccc2NC1O` (stereo not drawn), for which the inhibition is 14.1%.
Regarding `CSc1ncc(C(=O)NCCCc2ccccc2)c(C)n1`, the inhibition is -24.7%.
For the compound `CCOc1ccc(C(CC(=O)O)NC(=O)C23CC4CC(CC(C4)C2)C3)cc1OC` (stereo not drawn), the inhibition is 9%.
As to `c1coc(-c2nc3nc4ccccc4n3nc2-c2ccco2)c1`, the inhibition is 106% (active).
Consider `COc1ccc2c(c1)C(C)=CC(C)(C)N2C(=O)Nc1ccccc1`, for which the inhibition was -486%.
As for `CC1CCN(c2ccc(C(=O)NCc3ccc4c(c3)OCO4)cc2[N+](=O)[O-])CC1`, the inhibition was 20.8%.
With `CCOC(=O)CNC(=O)N1c2ccccc2Sc2ccccc21`, the inhibition is 47.5% (active).
Take `CSCC[C@H](NC(=O)CCCn1nnc2ccccc2c1=O)C(=O)O`: the inhibition is 38.5%.
